# Measured values from PubChem BioAssay AID1159580 (chemical genetic matrix, 2015).
# Out of some 5,500 compounds screened, about 2,000 (36%) were called active. Inconclusive results (about 18%) are left out. This is one part of the list. A number with no mark means an inactive call. Rule as the data show it: active = normalized growth mostly below about 0.91 (no sharp cut-off); inconclusive = no clear call, values can overlap the other calls; inactive = mostly above about 0.92.
# Experiment: chemical genetic growth profiling, strain panel (AID 1159580);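 also: tested at 20 µM; growth read once vehicle control cultures reached saturation at 30 °C; 1 = growth at the plate median or of vehicle wells; lower values mean less growth of the strain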
# Settings: S. cerevisiae deletion strains, growth OD
smiles,measurement,setting,value
O=C(O)c1cc(O)c2c(c1)C(=O)c1cc(O)cc(O)c1C2=O,normalized growth,"locus YBR021W, strain FUR4, active compounds read low",0.97
same,normalized growth,"locus YBR229C, strain ROT2, active compounds read low",0.92
same,normalized growth,"locus YCL029C, strain bik1, active compounds read low",0.932
same,normalized growth,"locus YDL035C, strain GPR1, active compounds read low",0.908
same,normalized growth,"locus YDL074C, strain BRE1, active compounds read low",0.933
same,normalized growth,"locus YDL101C, strain DUN1, active compounds read low",0.931
same,normalized growth,"locus YDL185W, strain tfp1, active compounds read low",0.842 (active)
same,normalized growth,"locus YDL192W, strain arf1, active compounds read low",0.926
same,normalized growth,"locus YDR101C, strain arx1, active compounds read low",0.948
same,normalized growth,"locus YDR150W, strain NUM1, active compounds read low",0.939
same,normalized growth,"locus YDR162C, strain NBP2, active compounds read low",0.873
same,normalized growth,"locus YDR318W, strain mcm21, active compounds read low",0.93
same,normalized growth,"locus YDR388W, active compounds read low",0.938
same,normalized growth,"locus YDR502C, strain sam2, active compounds read low",0.903 (active)
same,normalized growth,"locus YEL061C, strain CIN8, active compounds read low",0.934
same,normalized growth,"locus YER110C, active compounds read low",0.881 (active)
same,normalized growth,"locus YER155C, strain BEM2, active compounds read low",0.968
same,normalized growth,"locus YER167W, strain BCK2, active compounds read low",0.939
same,normalized growth,"locus YGL078C, strain dbp3, active compounds read low",0.954
same,normalized growth,"locus YGL086W, strain mad1, active compounds read low",0.971
same,normalized growth,"locus YGL248W, strain PDE1, active compounds read low",0.956
same,normalized growth,"locus YGR135W, strain pre9, active compounds read low",0.923
same,normalized growth,"locus YGR252W, strain gcn5, active compounds read low",0.816
same,normalized growth,"locus YHR030C, strain SLT2, active compounds read low",0.913 (active)
same,normalized growth,"locus YHR079C, strain IRE1 (second series), active compounds read low",0.949
same,normalized growth,"locus YHR094C, strain hxt1, active compounds read low",0.938
same,normalized growth,"locus YHR129C, strain ARP1, active compounds read low",0.957
same,normalized growth,"locus YHR200W, strain rpn10, active compounds read low",0.939
same,normalized growth,"locus YIL066C, strain RNR3, active compounds read low",0.923
same,normalized growth,"locus YIL073C, strain SPO22, active compounds read low",0.914
same,normalized growth,"locus YIL125W, strain kgd1, active compounds read low",0.915 (active)
same,normalized growth,"locus YIR030C, strain dcg1, active compounds read low",0.939
same,normalized growth,"locus YJL095W, strain BCK1, active compounds read low",0.945
same,normalized growth,"locus YJL134W, strain LCB3, active compounds read low",0.95
same,normalized growth,"locus YJL168C, strain set2, active compounds read low",0.912 (active)
same,normalized growth,"locus YJL187C, strain SWE1 (second series), active compounds read low",0.952
same,normalized growth,"locus YJR043C, strain POL32, active compounds read low",0.864
same,normalized growth,"locus YKL009W, strain mrt4, active compounds read low",0.967
same,normalized growth,"locus YKL068W, active compounds read low",0.913 (active)
same,normalized growth,"locus YKL085W, strain MDH1 (second series), active compounds read low",0.888 (active)
same,normalized growth,"locus YKL085W, strain MDH1, active compounds read low",0.888 (active)
same,normalized growth,"locus YKL190W, strain CNB1, active compounds read low",0.95
same,normalized growth,"locus YKR001C, strain vps1, active compounds read low",0.838 (active)
same,normalized growth,"locus YLR039C, strain RIC1, active compounds read low",0.879
same,normalized growth,"locus YLR058C, strain SHM2, active compounds read low",0.91
same,normalized growth,"locus YLR102C, strain apc9, active compounds read low",0.945
same,normalized growth,"locus YLR262C, strain YPT6, active compounds read low",0.814
same,normalized growth,"locus YLR268W, strain sec22, active compounds read low",0.938
same,normalized growth,"locus YLR330W, strain CHS5, active compounds read low",0.926
same,normalized growth,"locus YLR342W, strain FKS1 (second series), active compounds read low",0.921
same,normalized growth,"locus YLR371W, strain rom2, active compounds read low",0.945
same,normalized growth,"locus YLR418C, strain cdc73, active compounds read low",0.766 (active)
same,normalized growth,"locus YML016C, strain PPZ1, active compounds read low",0.944
same,normalized growth,"locus YML032C, strain rad52, active compounds read low",0.899 (active)
same,normalized growth,"locus YML124C, strain tub3, active compounds read low",0.93 (active)
same,normalized growth,"locus YMR078C, strain ctf18, active compounds read low",0.939
same,normalized growth,"locus YMR223W, strain ubp8, active compounds read low",0.92
same,normalized growth,"locus YMR307W, strain GAS1, active compounds read low",0.872
same,normalized growth,"locus YNL067W, strain RPL9B, active compounds read low",0.977
same,normalized growth,"locus YNL153C, strain GIM3, active compounds read low",0.955
same,normalized growth,"locus YNL233W, strain BNI4, active compounds read low",0.95
same,normalized growth,"locus YNL250W, strain rad50, active compounds read low",0.863 (active)
same,normalized growth,"locus YNL271C, strain bni1, active compounds read low",0.93
same,normalized growth,"locus YNL298W, strain CLA4, active compounds read low",0.894 (active)
same,normalized growth,"locus YNL307C, strain MCK1, active compounds read low",0.931
same,normalized growth,"locus YNL322C, strain KRE1, active compounds read low",0.94
same,normalized growth,"locus YNR052C, strain pop2, active compounds read low",0.977
same,normalized growth,"locus YOL006C, strain TOP1, active compounds read low",1.02
same,normalized growth,"locus YOL012C, strain htz1",0.738
same,normalized growth,"locus YOL147C, strain pex11, active compounds read low",0.939
same,normalized growth,"locus YOR061W, strain CKA2, active compounds read low",0.916
same,normalized growth,"locus YOR069W, strain VPS5, active compounds read low",0.957
same,normalized growth,"locus YOR136W, strain idh2, active compounds read low",0.929
same,normalized growth,"locus YOR144C, strain elg1, active compounds read low",0.91 (active)
same,normalized growth,"locus YOR184W, strain ser1, active compounds read low",0.893
same,normalized growth,"locus YOR316C, strain cot1, active compounds read low",0.94
same,normalized growth,"locus YPL241C, strain CIN2, active compounds read low",0.943
same,normalized growth,"locus YPR119W, strain clb2, active compounds read low",0.951
same,normalized growth,"locus YPR141C, strain kar3, active compounds read low",0.916
same,normalized growth,"locus YPR163C, strain tif3, active compounds read low",0.938
same,normalized growth,"locus YPR167C, strain met16, active compounds read low",0.91 (active)
same,normalized growth,"strain wtn01, active compounds read low",0.948
